For 22 compounds, outcome and Potency results are on record in PubChem BioAssay (Tox21).

A number with no mark means an inactive call. Active and inactive are the calls of the source. Unless noted, calls come from the whole dose curve; as a rule, active = well fitted curve in the direction sought with a large enough effect in the repeat runs; inconclusive = weak or mixed curves; inactive = no such curve, though single readings can be large; an effect the other way counts as inactive or inconclusive.

Test [1] is described as follows: qHTS assay to test for compound auto fluorescence at 590 nm (red) in HepG2 cells (AID 720674). In a few lines: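 Rose Bengal sodium served as the red fluorophore standard. HepG2 monolayers (overnight attachment, MEM with 10% FBS) were exposed to test compounds for 1 hr at 37 C and read at Ex 540/Em 590 nm.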
For orientation: In qHTS, concentration-response curves come from the screen itself.

A short description of test [2]: qHTS assay to test for compound auto fluorescence at 535 nm (green) in HEK293 cells (AID 720680).
Test [3] is described as follows: qHTS assay to test for compound auto fluorescence at 590 nm (red) in HEK293 cell free culture (AID 720683). In a few lines:
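Tox21 10K library compounds were pinned into cell-free DMEM with 10% FBS and fluorescence was read at excitation 540 nm. Activity is expressed as Rose Bengal sodium equivalency.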

The target in test [4] is Glucocorticoid receptor (Homo sapiens) (UniProt P04150). Nature of the test: qHTS assay to identify small molecule agonists of the glucocorticoid receptor (GR) signaling pathway (AID 720691; active = well fitted activation curve with a large enough effect in the signal ratio in the repeat runs, not every such curve was filed as active; inconclusive = weak or mixed curves, or effect the other way; inactive = no such curve, though single readings can be large or run the other way; the % refers to the signal ratio). In short, it runs like this:
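Steps: seed GR-bla HeLa cells, incubate 4 h at 37 C/5% CO2; pin-transfer DMSO-dissolved compounds; incubate 18 h at 37 C; add LiveBLAzer B/G FRET substrate; after 2 h at room temperature, measure fluorescence.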

Test [5] shares this target. Put plainly: qHTS assay to identify small molecule antagonists of the glucocorticoid receptor (GR) signaling pathway (AID 720692; active = well fitted inhibition curve with a large enough effect in the signal ratio in the repeat runs, not every such curve was filed as active; inconclusive = weak or mixed curves, or effect the other way; inactive = no such curve, though single readings can be large or run the other way; the % refers to the signal ratio; note: potency is the fitted concentration of half-maximal effect). In a few lines:
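Antagonism was scored as loss of dexamethasone-driven (5 nM final) reporter signal in HeLa cells bearing a glucocorticoid response element–beta-lactamase construct, after 18 h compound exposure at 37 C and 2 h FRET substrate loading.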

The nature of test [6]: qHTS assay to identify small molecule antagonists of the glucocorticoid receptor (GR) signaling pathway - cell viability counter screen (AID 720693). Note: nearly all actives have a fitted effect of over 55% in size.
Test [7] is described as follows: qHTS assay to identify small molecule antagonists of the thyroid receptor (TR) signaling pathway - cell viability counter screen (AID 743064). Note: nearly all actives have a fitted effect of over 50% in size. In short, it runs like this:
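Counter screen for cytotoxicity: compound plus T3 (1 nM final) on GH3.TRE-Luc cells, 23.5 h at 37 °C, then fluorescence viability readout with CellTiter-Fluor.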

Test [8] in a line: qHTS assay to identify small molecule antagonists of the thyroid receptor (TR) signaling pathway (AID 743065). Note: nearly all actives have a fitted effect of over 55% in size. Note: potency is the fitted concentration of half-maximal effect. In a few lines:
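GH3.TRE-Luc rat pituitary cells carrying two TR response elements driving luciferase were plated for 4 h, given compound plus 1 nM T3 (final), and incubated 23.5 h at 37 C. ONE-Glo luminescence measured reporter inhibition; CellTiter-Fluor fluorescence tracked cytotoxicity.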

In test [9] the test system is thyroid hormone receptor (rat, GH3 cells). Put plainly: qHTS assay to identify small molecule agonists of the thyroid receptor (TR) signaling pathway (AID 743066; calls by dose curve).
Test [10] in a line: qHTS assay to identify small molecule antagonists of the estrogen receptor alpha (ER-alpha) signaling pathway using the BG1 cell line - cell viability counter screen (AID 743081).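 Note: compound given together with 17beta-estradiol as the ER stimulus; series mostly up to about 70 µM; nearly all actives have a fitted effect of over 45% in size.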
A short description of test [11]: qHTS assay to identify small molecule that activate the aryl hydrocarbon receptor (AhR) signaling pathway - cell viability counter screen (AID 743086).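 Note: HepG2 liver cells carrying the AhR DRE luciferase reporter; series mostly up to about 70 µM; nearly all actives have a fitted effect of over 45% in size.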 In a few lines:
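HepG2-AhR-luc (HG2L7.5c1) cells, 4000/well, were preincubated 5 h at 37C, exposed to compound in qHTS format for 24 hr at 37C, then given CellTiter-Fluor for 30 min; viability was read as fluorescence in the reporter wells.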

Test [12] is described as follows: qHTS assay to identify small molecule phospholipidosis (PLD) inducers (AID 1259344; active = well fitted curve in the direction sought with a large enough effect; inconclusive = small, poorly fitted or top-dose-only effect, or another doubt; inactive = no such curve, though single readings can be large; an effect the other way counts as inactive or inconclusive). In a few lines:
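Cells (HepG2, 900 per well) attach for 4 h, receive LipidTOX Red and compound together, incubate 24 h at 37 C, are fixed 30 min with paraformaldehyde/Hoechst, then imaged at one site per well.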

A short description of test [13]: qHTS assay for small molecules that induce genotoxicity in human embryonic kidney cells expressing luciferase-tagged ATAD5 - cell viability (AID 651634; calls by dose curve; note: nearly all actives have a fitted effect of over 25% in size). In short, it runs like this: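 Cells (HEK293T, luciferase-tagged ATAD5) are seeded at 2,000 per well, dosed with compound or DMSO vehicle, and incubated 15.5 hr at 37C and 5% CO2. CellTiter-Fluor is added for 30 min before fluorescence is measured.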

A short description of test [14]: qHTS assay for small molecule disruptors of the mitochondrial membrane potential (AID 720635). Note: potency is the fitted concentration of half-maximal effect. In a few lines: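 HepG2 cells (2,000/well) attached overnight at 37C, then took compound for 1 hr at 37C, 5% CO2. Mito-MPS dye was added for 30 min; fluorescence was read at 490/535 nm (monomers) and 540/590 nm (aggregates).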
Test [15] in a line: qHTS assay for identifying genotoxic compounds that show differential cytotoxicity against isogenic chicken DT40 cell lines with known DNA damage response pathways - Rev3 mutant cell line (AID 743014). Note: nearly all actives have a fitted effect of over 55% in size.
The target of test [16] is Estrogen receptor (Homo sapiens) (UniProt P03372). Put plainly: qHTS assay to identify small molecule agonists of the estrogen receptor alpha (ER-alpha) signaling pathway (AID 743075; calls by dose curve;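 note: HEK293 GripTite cells with ER-alpha and UAS-driven beta-lactamase reporter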; note: potency is the fitted concentration of half-maximal effect).
Estrogen receptor (Homo sapiens), sequence (P03372 whole entry, looked up): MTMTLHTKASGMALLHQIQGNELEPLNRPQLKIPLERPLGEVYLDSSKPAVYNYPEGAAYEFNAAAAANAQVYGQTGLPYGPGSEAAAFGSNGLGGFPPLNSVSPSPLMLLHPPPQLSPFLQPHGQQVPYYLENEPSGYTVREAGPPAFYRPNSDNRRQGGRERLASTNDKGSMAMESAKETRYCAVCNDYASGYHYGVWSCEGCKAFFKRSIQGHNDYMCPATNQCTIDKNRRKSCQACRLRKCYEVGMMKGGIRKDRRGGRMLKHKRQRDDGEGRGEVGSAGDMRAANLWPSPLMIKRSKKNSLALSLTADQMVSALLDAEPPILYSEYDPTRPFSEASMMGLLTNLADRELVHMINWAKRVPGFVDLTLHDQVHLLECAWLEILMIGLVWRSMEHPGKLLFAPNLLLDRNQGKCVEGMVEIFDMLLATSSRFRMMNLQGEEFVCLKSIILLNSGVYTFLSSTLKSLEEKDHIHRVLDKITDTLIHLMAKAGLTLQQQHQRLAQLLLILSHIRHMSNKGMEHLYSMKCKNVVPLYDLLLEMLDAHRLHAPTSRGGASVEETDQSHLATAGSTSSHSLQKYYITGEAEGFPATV
Test [17] has the same target. Nature of the test: qHTS assay to identify small molecule agonists of the estrogen receptor alpha (ER-alpha) signaling pathway using the BG1 cell line (AID 743079). Note: nearly all actives have a fitted effect of over 20% in size. Note: potency is the fitted concentration of half-maximal effect.
Test [18] in a line: qHTS assay to identify small molecule antagonists of the estrogen receptor alpha (ER-alpha) signaling pathway using the BG1 cell line (AID 743080; calls by dose curve;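 note: BG1 cells stimulated with 17beta-estradiol alongside compound; series mostly up to about 70 µM; nearly all actives have a fitted effect of over 25% in size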). In short, it runs like this:
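Readout is ONE-Glo luminescence, taken 30 min at room temperature after reagent addition, preceded by a CellTiter-Fluor viability read; BG1-Luc-4E2 cells had received compound and 17beta-estradiol for 21.5 h at 37 C.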

Test [19] addresses Peroxisome proliferator-activated receptor gamma (Homo sapiens) (UniProt P37231). Put plainly: qHTS assay to identify small molecule agonists of the peroxisome proliferator-activated receptor gamma (PPARg) signaling pathway (AID 743094; active = well fitted activation curve with a large enough effect in the signal ratio in the repeat runs, not every such curve was filed as active; inconclusive = weak or mixed curves, or effect the other way; inactive = no such curve, though single readings can be large or run the other way; the % refers to the signal ratio). In short, it runs like this:
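Cells from the PPARg UAS-bla HEK293H line are plated and incubated 5 h at 37C. Compounds in DMSO are pinned in and left 17 h at 37C. LiveBLAzer B/G substrate is then added for 1 h at room temperature before fluorescence is measured.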

Test [20] is described as follows: qHTS assay for small molecule agonists of the p53 signaling pathway (AID 651631; calls by dose curve; note: nearly all actives have a fitted effect of over 15% in size; note: potency is the fitted concentration of half-maximal effect). In short, it runs like this: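 Stably transfected HCT-116 cells (beta-lactamase behind p53 response elements) get compounds after a 5 h settling period; 16 h later at 37 °C, FRET substrate is loaded and fluorescence read after 2 h.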

Glucocorticoid receptor (Homo sapiens), sequence (P04150 whole entry, looked up): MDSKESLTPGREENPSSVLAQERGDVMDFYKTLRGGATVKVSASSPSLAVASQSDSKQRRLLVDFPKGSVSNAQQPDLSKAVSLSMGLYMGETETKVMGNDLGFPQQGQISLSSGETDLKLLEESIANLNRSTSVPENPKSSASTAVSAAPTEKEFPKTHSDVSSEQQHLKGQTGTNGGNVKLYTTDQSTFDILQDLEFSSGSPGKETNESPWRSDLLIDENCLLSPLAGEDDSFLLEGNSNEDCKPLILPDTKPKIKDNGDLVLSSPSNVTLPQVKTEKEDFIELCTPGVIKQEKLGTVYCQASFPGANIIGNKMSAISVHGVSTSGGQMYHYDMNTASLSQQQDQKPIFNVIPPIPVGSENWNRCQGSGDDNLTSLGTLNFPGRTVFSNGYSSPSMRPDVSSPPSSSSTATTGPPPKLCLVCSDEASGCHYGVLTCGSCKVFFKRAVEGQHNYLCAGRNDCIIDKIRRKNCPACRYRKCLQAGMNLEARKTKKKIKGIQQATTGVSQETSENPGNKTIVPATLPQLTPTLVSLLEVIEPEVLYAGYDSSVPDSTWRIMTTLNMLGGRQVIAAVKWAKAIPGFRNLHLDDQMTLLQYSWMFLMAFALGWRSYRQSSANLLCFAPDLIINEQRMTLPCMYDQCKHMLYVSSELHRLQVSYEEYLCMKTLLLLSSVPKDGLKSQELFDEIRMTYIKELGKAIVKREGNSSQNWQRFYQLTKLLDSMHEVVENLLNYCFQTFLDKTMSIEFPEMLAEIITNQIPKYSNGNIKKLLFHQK
Peroxisome proliferator-activated receptor gamma (Homo sapiens), sequence (P37231 whole entry, looked up): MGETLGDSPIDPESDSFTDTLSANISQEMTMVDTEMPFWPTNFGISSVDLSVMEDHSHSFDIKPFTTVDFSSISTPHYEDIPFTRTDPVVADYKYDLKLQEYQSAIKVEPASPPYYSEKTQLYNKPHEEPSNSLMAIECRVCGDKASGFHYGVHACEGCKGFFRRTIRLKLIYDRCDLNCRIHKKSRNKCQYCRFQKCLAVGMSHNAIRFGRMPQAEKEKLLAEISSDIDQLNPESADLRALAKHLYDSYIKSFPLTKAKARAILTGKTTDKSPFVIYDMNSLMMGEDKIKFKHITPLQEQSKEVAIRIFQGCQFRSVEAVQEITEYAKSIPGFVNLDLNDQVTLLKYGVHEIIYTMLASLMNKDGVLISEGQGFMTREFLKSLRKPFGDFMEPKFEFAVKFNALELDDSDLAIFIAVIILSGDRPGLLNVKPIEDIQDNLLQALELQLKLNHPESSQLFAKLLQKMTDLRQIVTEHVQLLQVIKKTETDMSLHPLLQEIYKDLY

On to `CCN(CC)/[N+]([O-])=N/O`, for which the call in [1] and in test [3] was inactive. The Potency result in test [2], in test [4], in [5], in test [6], in test [7] and in test [8] was “inactive” throughout. Moreover, the Potency entry in test [9], in [10], in test [11] and in test [12] was “inactive” each time.
Turning to `COc1ccc(OC)c(C[C@H](C)N)c1`, the Potency entry in test [13], in [14], in test [2], in [6], in test [15] and in test [7] was “inactive” throughout. For the same compound, the Potency result in test [16], in [17], in test [18], in [10], in test [19] and in [12] was “inactive” throughout.
For `Brc1ccc(Oc2ccc(Br)cc2)cc1`, in test [20], the Potency entry was “inactive”.
On to `Clc1ccc(C(Cn2ccnc2)OCc2csc3c(Cl)cccc23)c(Cl)c1` (centres undefined), for which the Potency entry in [13], in [5], in [6], in test [18], in [10] and in test [11] was “inactive” in each case. In addition, the Potency result in test [19] and in test [12] was “inactive” each time. In test [3], the result was inactive.
In the case of `CC1(C)C(C=C(Cl)Cl)C1C(=O)OCc1cccc(Oc2ccccc2)c1` (centres undefined), the Potency entry in test [20] is “inactive”.
With `Cc1ccccc1-n1c(CF)nc2ccc(N)cc2c1=O`, the Potency entry in [20], in test [14], in test [15], in [7], in [8] and in [9] was “inactive” in each case. The Potency entry in test [10] and in [19] was “inactive” in each case. The result in test [3] was inactive.
On to `Cc1ccc(C)cc1`, for which the Potency entry in [20] was “inactive”.
With `CN[C@H]1C[C@@H](N)[C@H](O)[C@@H](O[C@@H]2O[C@H](CO)[C@H](O)[C@@H]3OC4(O[C@H]23)O[C@H](C(N)CO)[C@H](O)[C@H](O)[C@H]4O)[C@@H]1O` (some centres undefined), the Potency entry in test [20], in [13], in test [2], in test [6], in test [15] and in test [7] was “inactive” throughout. Further, the Potency entry in test [9], in [16], in test [17], in test [10] and in [19] was “inactive” in each case. In addition, the outcome in [1] was inactive. For the same compound, in test [8], the Potency is 11.9 µM (active).
With `C[C@]12C[C@H]3S[C@H]3C[C@@H]1CC[C@@H]1[C@@H]2CC[C@]2(C)[C@@H](O)CC[C@@H]12`, the Potency entry in [13], in [2], in [4], in test [6], in [15] and in test [7] was “inactive” in each case. Besides, the Potency entry in test [8], in [9], in test [10], in [11] and in test [19] was “inactive” each time. The Potency in [14] was 11.4 µM (active); in [16], 0.256 µM [inconclusive] (active); in test [17], 0.143 µM (active). Also, the compound was classed as inactive in test [1] and in test [3].
Turning to `CCCC(C)(COC(N)=O)COC(=O)NC1CC1` (centres undefined), the Potency entry in [13], in test [14], in test [2], in test [4], in test [5] and in test [6] was “inactive” throughout. Further, the Potency result in [15], in [7], in test [8], in [9], in [16] and in test [17] was “inactive” throughout. Moreover, the Potency result in test [18], in [10], in test [11] and in test [19] was “inactive” in each case. Moreover, the compound was classed as inactive in test [1] and in test [3].
For the compound `C=CCN(C1=NCCN1)c1c(Cl)cccc1Cl`, the Potency entry in test [20], in test [13], in test [14], in test [2], in test [4] and in [5] was “inactive” throughout. Further, the Potency result in test [6], in test [15], in test [7], in [8], in test [9] and in test [16] was “inactive” in each case. Further, the Potency result in [18], in [10], in [11] and in test [19] was “inactive” in each case. The compound was classed as inactive in [1] and in test [3]. Besides, in [17], the Potency was 11.9 µM (active).
For `O=C(Cl)c1cccc(C(=O)Cl)c1`, the Potency result in test [20] was “inactive”.
As for `CNC(=O)Oc1ccc2c(c1)[C@]1(C)CCN(C)[C@@H]1N2C`, the Potency result in test [20] is “inactive”.
Consider `CN=C1CN(O)C(c2ccccc2)=c2cc(Cl)ccc2=N1`, for which the Potency result in [20], in test [13], in test [4], in test [5], in test [6] and in [15] was “inactive” each time. Besides, the Potency result in [7], in test [8], in [9], in [16], in test [17] and in test [18] was “inactive” in each case. Further, the Potency entry in test [10], in test [11] and in test [19] was “inactive” throughout. In addition, the call in test [1] and in test [3] was inactive.
As for `CCOc1ccc2c3c1O[C@H]1[C@@H](O)C=C[C@H]4[C@@H](C2)N(C)CC[C@@]341`, the Potency result in test [20], in test [13], in test [14], in test [2], in test [4] and in test [5] was “inactive” each time. The Potency entry in test [6], in [9], in test [16], in test [17], in test [18] and in [10] was “inactive” each time. The Potency result in [19] was “inactive”. In addition, the compound was called inactive in test [1] and in test [3].
For `CC(C)(C)OCC1CO1` (centres undefined), the Potency entry in [20] is “inactive”.
As to `COc1ccc(C)cc1N`, the Potency result in test [20] was “inactive”.
With `Clc1ccc(Cl)c(Cl)c1Cl`, the Potency result in [20] was “inactive”.
Consider `Nc1ccc(N)c2ccccc12`, for which, in test [5], the Potency is 24.5 µM (active).
For `Brc1c2ccccc2cc2ccccc12`, the Potency in test [20] is 61.8 µM (active).
`CCC1(C)CC(=O)NC(=O)C1`: the Potency entry in test [20], in test [13], in [14], in test [2], in [4] and in test [5] was “inactive” each time. Moreover, the Potency result in test [6], in test [15], in test [7], in [8], in test [9] and in test [16] was “inactive” each time. Moreover, the Potency result in test [17], in test [10] and in [19] was “inactive” each time. The call in test [1] and in test [3] was inactive.
Turning to `C=CCOc1c(Br)cc(C(C)(C)c2cc(Br)c(OCC=C)c(Br)c2)cc1Br`, the Potency entry in test [20] and in test [5] was “inactive” each time.
